The results in this text go back to ChEMBL document CHEMBL1961873, “Compounds: GSK PKIS; Assays: Nanosyn kinase panel” (2012).

Assay [1] addresses High affinity nerve growth factor receptor (Homo sapiens) (UniProt P04629). Particulars: at 1 µM.
In assay [2] the target is BDNF/NT-3 growth factors receptor (Homo sapiens) (UniProt Q16620). Particulars: at 0.1 µM.
For assay [3] the target is unchanged. Particulars: at 1 µM.
For assay [4], the target named is NT-3 growth factor receptor (Homo sapiens) (UniProt Q16288). Particulars: at 0.1 µM.
Assay [5] has the same target. Particulars: at 1 µM.
The target of assay [6] is T1, Tyrosine-protein kinase TXK (Homo sapiens) (UniProt P42681).
T1 sequence (whole entry): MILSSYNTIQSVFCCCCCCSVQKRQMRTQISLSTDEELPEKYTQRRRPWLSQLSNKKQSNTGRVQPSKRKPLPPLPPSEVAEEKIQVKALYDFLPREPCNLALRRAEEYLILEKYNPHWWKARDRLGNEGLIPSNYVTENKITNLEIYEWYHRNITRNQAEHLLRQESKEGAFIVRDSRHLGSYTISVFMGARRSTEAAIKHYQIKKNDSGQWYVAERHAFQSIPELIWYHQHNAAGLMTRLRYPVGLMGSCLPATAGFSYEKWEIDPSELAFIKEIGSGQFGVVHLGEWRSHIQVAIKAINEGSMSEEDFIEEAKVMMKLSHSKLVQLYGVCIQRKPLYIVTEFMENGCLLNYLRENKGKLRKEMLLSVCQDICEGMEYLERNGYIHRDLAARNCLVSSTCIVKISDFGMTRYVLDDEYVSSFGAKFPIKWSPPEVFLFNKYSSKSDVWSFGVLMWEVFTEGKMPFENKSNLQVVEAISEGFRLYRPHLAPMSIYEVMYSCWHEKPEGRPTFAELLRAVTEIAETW
Particulars: at 0.1 µM.

Assay [7] deals with T1, Tyrosine-protein kinase TXK (Homo sapiens). Particulars: at 1 µM.
The target in assay [8] is Non-receptor tyrosine-protein kinase TYK2 (Homo sapiens) (UniProt P29597). Particulars: at 0.1 µM.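 Note: each value is a mean of the inhibition readings.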
Assay [9] concerns the target T2, Dual specificity protein kinase TTK (Homo sapiens) (UniProt P33981).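 Note: reported figures are mean TTK inhibition at 1 µM.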
T2 sequence (whole entry): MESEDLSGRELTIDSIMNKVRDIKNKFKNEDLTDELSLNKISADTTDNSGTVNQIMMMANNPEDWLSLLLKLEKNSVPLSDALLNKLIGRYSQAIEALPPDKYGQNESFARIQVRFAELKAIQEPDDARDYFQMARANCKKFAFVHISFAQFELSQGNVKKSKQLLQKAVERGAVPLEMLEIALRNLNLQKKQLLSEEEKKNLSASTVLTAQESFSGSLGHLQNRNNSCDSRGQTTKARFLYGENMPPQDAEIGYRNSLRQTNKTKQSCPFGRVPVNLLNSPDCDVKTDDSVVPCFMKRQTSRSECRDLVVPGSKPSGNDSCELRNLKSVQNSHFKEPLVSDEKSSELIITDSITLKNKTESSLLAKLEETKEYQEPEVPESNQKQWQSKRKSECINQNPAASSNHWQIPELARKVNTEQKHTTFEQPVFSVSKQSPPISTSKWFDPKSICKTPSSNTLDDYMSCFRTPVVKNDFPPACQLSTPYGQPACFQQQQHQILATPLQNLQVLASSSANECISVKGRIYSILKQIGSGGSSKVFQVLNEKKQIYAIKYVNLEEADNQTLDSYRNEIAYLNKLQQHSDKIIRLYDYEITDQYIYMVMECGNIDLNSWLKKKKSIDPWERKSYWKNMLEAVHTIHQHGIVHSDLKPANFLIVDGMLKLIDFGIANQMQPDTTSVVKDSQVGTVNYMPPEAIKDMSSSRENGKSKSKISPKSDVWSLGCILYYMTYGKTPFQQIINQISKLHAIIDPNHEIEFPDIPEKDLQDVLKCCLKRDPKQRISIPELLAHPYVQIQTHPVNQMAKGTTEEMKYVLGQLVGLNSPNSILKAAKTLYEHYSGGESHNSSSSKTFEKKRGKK
Particulars: at 1 µM.

The target in assay [10] is T3, Aurora kinase A (Homo sapiens) (UniProt O14965).
T3 sequence (whole entry): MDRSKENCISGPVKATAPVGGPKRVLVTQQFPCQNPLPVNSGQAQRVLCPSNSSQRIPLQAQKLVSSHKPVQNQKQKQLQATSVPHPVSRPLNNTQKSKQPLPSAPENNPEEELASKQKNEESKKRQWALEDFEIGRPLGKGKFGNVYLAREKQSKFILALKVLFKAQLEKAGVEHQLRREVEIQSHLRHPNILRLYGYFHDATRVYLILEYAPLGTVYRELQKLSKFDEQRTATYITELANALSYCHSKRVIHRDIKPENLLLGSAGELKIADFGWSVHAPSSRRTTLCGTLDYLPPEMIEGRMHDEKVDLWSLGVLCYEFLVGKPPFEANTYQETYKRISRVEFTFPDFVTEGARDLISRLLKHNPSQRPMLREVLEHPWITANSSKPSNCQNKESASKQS
Particulars: at 0.1 µM.

Assay [11] concerns the target T3, Aurora kinase A (Homo sapiens). Particulars: at 1 µM.
The target of assay [12] is Aurora kinase B (Homo sapiens) (UniProt Q96GD4). Particulars: at 0.1 µM.
Assay [13] has the same target. Particulars: at 1 µM.
In assay [14] the target is T4, Aurora kinase C (Homo sapiens) (UniProt Q9UQB9).
T4 sequence (whole entry): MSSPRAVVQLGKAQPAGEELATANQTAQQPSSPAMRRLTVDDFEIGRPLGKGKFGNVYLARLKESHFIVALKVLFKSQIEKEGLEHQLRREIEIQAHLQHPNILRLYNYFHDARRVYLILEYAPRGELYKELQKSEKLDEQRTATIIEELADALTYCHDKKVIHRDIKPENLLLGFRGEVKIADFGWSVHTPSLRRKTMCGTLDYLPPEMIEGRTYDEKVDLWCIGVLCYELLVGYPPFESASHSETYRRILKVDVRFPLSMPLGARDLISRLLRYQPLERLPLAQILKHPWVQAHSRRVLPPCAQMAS
Particulars: at 0.1 µM.

Assay [15] deals with T4, Aurora kinase C (Homo sapiens). Particulars: at 1 µM.
For assay [16], the target named is Serine/threonine-protein kinase 10 (Homo sapiens) (UniProt O94804). Particulars: at 0.1 µM.
The target is the same in assay [17]. Particulars: at 1 µM.
The target of assay [18] is T5, Mitogen-activated protein kinase kinase kinase kinase 2 (Homo sapiens) (UniProt Q12851).
T5 sequence (whole entry): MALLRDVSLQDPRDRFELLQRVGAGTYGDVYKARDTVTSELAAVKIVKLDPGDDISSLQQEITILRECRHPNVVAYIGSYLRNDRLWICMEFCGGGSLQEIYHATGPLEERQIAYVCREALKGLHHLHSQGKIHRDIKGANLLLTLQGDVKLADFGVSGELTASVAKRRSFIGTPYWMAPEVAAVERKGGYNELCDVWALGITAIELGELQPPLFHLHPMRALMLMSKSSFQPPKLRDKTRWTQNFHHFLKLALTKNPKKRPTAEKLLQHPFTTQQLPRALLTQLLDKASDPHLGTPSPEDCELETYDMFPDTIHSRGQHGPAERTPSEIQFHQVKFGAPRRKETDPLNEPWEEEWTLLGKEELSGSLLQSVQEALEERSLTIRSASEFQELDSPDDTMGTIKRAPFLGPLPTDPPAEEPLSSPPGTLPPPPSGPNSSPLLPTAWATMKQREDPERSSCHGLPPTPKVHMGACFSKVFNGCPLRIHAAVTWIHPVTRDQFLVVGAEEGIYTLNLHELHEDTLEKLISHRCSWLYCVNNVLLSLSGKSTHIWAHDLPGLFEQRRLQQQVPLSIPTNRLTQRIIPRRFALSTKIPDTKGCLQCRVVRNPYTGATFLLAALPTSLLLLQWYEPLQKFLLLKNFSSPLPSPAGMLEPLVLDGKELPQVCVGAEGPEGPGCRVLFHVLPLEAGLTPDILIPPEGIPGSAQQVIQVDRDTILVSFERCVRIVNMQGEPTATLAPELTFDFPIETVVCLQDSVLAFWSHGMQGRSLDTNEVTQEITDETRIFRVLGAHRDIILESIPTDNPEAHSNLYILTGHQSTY
Particulars: at 0.1 µM.

In assay [19] the target is T5, Mitogen-activated protein kinase kinase kinase kinase 2 (Homo sapiens). Particulars: at 1 µM.
Assay [20] deals with Mitogen-activated protein kinase kinase kinase kinase 4 (Homo sapiens) (UniProt O95819). Particulars: at 0.1 µM.

Structures are written as SMILES.

Sequence of Serine/threonine-protein kinase 10 (Homo sapiens) (O94804 whole entry, looked up): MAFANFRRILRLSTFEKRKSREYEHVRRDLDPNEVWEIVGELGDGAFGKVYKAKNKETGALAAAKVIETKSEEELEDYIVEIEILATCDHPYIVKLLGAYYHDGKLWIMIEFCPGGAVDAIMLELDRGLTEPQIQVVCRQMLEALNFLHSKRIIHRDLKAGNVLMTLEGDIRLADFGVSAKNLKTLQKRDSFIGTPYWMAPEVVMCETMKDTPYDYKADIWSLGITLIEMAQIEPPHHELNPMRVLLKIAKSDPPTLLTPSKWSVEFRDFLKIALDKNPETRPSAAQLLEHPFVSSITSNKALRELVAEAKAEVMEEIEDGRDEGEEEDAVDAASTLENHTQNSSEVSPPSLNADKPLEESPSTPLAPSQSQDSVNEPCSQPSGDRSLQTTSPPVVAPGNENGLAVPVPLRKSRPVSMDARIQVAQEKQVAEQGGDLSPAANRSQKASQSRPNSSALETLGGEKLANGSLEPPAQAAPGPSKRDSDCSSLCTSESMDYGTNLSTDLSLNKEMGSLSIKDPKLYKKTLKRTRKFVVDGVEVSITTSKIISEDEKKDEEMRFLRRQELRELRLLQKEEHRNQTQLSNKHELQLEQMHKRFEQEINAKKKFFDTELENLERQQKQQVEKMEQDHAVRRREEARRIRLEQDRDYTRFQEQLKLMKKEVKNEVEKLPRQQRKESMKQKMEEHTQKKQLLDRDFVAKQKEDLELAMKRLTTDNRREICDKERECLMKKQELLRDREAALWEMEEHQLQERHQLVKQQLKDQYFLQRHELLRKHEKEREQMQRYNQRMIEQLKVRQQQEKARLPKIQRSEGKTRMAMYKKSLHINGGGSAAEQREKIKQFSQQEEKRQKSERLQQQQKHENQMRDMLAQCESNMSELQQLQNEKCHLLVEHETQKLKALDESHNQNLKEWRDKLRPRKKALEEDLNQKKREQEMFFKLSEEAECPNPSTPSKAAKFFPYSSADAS
Sequence of Non-receptor tyrosine-protein kinase TYK2 (Homo sapiens) (P29597 whole entry): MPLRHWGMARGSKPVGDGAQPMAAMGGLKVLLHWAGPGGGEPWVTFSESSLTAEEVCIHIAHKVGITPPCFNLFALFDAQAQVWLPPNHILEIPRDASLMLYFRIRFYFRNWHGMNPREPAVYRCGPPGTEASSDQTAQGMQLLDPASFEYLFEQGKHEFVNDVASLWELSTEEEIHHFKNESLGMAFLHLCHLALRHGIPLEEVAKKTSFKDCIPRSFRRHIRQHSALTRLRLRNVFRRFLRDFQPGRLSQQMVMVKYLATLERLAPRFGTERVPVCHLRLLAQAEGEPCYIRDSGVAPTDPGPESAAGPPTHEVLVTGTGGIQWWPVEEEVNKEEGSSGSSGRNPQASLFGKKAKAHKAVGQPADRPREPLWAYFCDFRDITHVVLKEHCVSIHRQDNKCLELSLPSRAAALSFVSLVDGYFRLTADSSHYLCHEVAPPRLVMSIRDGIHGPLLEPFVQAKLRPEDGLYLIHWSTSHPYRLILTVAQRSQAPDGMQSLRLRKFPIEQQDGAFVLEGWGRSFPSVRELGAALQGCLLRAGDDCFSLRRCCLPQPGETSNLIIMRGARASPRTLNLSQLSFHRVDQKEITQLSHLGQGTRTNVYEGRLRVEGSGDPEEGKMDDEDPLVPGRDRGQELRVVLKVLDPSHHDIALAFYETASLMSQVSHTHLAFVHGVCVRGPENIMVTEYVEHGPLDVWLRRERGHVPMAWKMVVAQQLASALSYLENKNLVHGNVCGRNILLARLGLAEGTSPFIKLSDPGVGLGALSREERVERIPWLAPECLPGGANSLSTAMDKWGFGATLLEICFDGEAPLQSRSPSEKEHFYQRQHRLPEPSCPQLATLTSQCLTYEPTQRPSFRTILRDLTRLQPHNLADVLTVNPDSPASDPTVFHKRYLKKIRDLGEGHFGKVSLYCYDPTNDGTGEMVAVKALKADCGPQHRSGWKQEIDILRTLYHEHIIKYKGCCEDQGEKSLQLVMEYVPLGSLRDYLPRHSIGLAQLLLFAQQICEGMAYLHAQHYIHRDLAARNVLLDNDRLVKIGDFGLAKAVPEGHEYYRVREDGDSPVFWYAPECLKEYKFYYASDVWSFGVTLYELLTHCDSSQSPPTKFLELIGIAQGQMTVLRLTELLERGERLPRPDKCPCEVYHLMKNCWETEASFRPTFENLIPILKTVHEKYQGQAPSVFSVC
Sequence of Mitogen-activated protein kinase kinase kinase kinase 4 (Homo sapiens) (O95819 2-1239 limits assumed): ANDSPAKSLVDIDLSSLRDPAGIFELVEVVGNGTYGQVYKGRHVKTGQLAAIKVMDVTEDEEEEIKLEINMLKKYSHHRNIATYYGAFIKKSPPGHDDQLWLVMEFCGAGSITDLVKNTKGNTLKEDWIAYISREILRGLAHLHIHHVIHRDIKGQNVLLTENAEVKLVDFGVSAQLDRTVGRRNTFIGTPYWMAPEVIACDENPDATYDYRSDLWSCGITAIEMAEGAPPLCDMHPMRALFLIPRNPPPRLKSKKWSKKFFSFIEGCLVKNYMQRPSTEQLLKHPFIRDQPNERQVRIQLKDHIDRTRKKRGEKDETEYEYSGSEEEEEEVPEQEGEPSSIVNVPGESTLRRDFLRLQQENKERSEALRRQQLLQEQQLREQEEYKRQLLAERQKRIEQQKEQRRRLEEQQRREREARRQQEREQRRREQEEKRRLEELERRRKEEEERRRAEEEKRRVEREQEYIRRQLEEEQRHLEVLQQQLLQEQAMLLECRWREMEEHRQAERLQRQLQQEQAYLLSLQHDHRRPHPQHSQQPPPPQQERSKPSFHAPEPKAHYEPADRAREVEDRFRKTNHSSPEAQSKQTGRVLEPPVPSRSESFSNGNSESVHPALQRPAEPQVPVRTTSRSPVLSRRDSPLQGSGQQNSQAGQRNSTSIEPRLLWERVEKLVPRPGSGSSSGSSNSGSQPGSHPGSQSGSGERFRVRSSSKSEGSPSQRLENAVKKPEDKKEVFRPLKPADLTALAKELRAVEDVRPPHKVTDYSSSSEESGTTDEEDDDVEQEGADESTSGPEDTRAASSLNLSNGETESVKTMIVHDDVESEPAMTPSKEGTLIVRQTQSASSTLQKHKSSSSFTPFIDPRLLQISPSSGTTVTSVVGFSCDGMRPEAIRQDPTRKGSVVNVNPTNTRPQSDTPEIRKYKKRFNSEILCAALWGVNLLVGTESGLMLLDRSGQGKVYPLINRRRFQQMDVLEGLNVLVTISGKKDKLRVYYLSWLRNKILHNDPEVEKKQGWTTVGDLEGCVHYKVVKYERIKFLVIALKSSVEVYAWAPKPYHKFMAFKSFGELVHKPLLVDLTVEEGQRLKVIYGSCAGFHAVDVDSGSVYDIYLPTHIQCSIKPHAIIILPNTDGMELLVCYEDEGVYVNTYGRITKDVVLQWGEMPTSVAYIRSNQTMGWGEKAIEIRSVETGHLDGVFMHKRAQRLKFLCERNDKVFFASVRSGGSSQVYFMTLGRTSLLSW
Sequence of NT-3 growth factor receptor (Homo sapiens) (Q16288 32-839 limits assumed): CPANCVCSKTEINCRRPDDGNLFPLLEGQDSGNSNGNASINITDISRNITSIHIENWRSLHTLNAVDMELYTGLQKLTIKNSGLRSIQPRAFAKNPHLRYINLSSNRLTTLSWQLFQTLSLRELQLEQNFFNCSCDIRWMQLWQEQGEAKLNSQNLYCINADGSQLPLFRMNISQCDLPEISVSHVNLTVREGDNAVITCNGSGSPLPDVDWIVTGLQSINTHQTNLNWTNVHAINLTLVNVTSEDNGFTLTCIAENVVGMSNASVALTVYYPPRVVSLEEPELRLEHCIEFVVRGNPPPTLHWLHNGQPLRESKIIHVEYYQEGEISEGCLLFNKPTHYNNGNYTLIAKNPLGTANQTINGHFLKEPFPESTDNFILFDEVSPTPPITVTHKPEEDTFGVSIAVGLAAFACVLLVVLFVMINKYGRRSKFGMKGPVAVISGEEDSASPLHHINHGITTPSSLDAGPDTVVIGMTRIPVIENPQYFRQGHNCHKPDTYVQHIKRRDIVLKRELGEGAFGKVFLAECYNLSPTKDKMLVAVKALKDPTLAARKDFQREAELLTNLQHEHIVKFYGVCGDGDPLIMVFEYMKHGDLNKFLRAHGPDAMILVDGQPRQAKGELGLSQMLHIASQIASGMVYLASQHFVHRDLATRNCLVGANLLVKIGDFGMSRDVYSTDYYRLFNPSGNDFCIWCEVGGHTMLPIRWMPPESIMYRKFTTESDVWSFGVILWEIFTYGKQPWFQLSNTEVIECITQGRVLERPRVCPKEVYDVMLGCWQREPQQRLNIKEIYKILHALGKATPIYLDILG
Sequence of High affinity nerve growth factor receptor (Homo sapiens) (P04629 33-796 limits assumed): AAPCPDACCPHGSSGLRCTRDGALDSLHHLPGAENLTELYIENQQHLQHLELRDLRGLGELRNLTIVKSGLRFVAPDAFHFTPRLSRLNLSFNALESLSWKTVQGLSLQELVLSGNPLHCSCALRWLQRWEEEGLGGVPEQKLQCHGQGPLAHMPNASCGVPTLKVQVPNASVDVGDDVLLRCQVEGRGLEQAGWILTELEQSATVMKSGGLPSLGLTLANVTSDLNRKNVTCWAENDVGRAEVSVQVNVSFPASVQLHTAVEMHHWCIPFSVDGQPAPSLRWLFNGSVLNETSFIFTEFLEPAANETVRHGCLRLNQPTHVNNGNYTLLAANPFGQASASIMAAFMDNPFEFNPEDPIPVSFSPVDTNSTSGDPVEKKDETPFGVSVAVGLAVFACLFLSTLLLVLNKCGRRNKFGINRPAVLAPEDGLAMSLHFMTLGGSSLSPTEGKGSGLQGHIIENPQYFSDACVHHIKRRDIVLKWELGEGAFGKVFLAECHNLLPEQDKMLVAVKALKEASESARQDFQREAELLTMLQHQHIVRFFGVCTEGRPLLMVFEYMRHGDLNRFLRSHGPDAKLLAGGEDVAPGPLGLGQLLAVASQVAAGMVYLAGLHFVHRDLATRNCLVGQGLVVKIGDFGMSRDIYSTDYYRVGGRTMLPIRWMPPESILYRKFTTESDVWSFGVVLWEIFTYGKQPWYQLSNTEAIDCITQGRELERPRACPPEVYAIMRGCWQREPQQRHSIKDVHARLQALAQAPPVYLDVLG

For `COc1ccc2ncn(-c3cc(O[C@H](C)c4ccccc4Cl)c(C(N)=O)s3)c2c1`, the inhibition in assay [1] is 4.03%; in assay [2], 3.84%; in assay [3], 9.91%; in [4], 4.36%; in assay [5], 11%; in [6], -5.63%. For the same molecule, the inhibition in assay [7] was -1.33%; in assay [8], -5.25%; in [9], 9.02%; in [10], -1.27%; in assay [11], 0.29%; in assay [12] it was -0.75%. Also, the inhibition in assay [13] was 1.24%; in assay [14], -3.77%; in assay [15], 1.77%; in assay [16], 20.3%; in [17] it was 59.1%; in assay [18], 1.91%. Moreover, the inhibition in assay [19] was determined as 11%; in [20], 4.38%.

`Fc1ccc(-c2ncn(C3CCNCC3)c2-c2ccnc(Oc3ccc4c(c3)OCO4)n2)cc1`: the inhibition in assay [1] came out at 4.38%; in [2], 5.44%; in [3], 5.76%; in assay [4], 4.02%; in assay [5] it was 7.26%; in assay [6], 0.33%. In addition, the inhibition was 3.68% in assay [7]; -2.53% in assay [8]; 9.25% in [9]; 4.04% in assay [10]; 2.71% in assay [11]; 5.39% in assay [12]. Besides, the inhibition in assay [13] is 7.86%; in assay [14], 7.07%; in assay [15], 11.4%; in assay [16], 8.13%; in assay [17], 7.17%; in assay [18] it was 1.35%. Also, the inhibition came to 9.73% in [19] and 2.42% in assay [20].

For `COc1ccc2cc(-c3c(-c4ccncc4)nc(-c4ccc([S+](C)[O-])cc4C)n3C)ccc2c1` (stereo not given), the inhibition in [1] was -0.68%; in assay [2], -0.26%; in assay [3] it was -0.8%; in assay [4], -0.79%; in [5], 1.56%; in assay [6], 0.29%. Also, the inhibition in assay [7] is 1.25%; in [8] it was -1.86%; in [9] it was 1.61%; in assay [10] it was -0.61%; in [11] it was 4.24%; in assay [12] it was 2.96%. The inhibition in assay [13] was 6.06%; in assay [14], -0.11%; in [15], 2.95%; in assay [16], 52.4%; in assay [17] it was 97.3%; in assay [18], -0.16%. The values for the inhibition in assay [19] and in assay [20] were 0.1% and 1.21%, respectively.

Turning to `CCS(=O)(=O)c1ccc(OC)c(Nc2ncc(-c3cccc(-c4ccccc4F)c3)o2)c1`, the inhibition in assay [1] was found to be 26%; in assay [2] it was 7.74%; in assay [3], 39.2%; in assay [4], 7.3%; in [5], 39.5%; in [6] it was 5.11%. Also, the inhibition in assay [7] is 31.2%; in assay [8], 1.51%; in [9], 3.52%; in assay [10] it was 0.79%; in assay [11] it was 15%; in [12], 3.23%. In addition, the inhibition in [13] is 3.48%; in [14], 0.45%; in [15] it was -0.17%; in assay [16], 2.05%; in [17] it was 15.4%; in [18], 1.69%. For the same molecule, the inhibition came to 2.38% in assay [19] and 2.34% in assay [20].

Regarding `O=C(Nc1n[nH]c2cc(-c3ccccc3)ccc12)C1CC1`, the inhibition in [1] is 4.46%; in assay [2], 1.46%; in assay [3] it was 6.76%; in assay [4], 0.77%; in assay [5], 7.68%; in assay [6] it was 8.18%. For the same molecule, the inhibition in assay [7] is 17.7%; in assay [8], -4.71%; in assay [9], 6.67%; in assay [10] it was 1.71%; in assay [11], 13.2%; in assay [12], 4.05%. Moreover, the inhibition came to 3.92% in [13]; 0.96% in [14]; 9.67% in [15]; 4.04% in assay [16]; 19.9% in assay [17]; 1.56% in [18]. The inhibition in assay [19] was 4.2%; in [20], 33.6%.

For `NS(=O)(=O)c1ccc(Nc2cc(-c3ccc(O)c(F)c3)n[nH]2)cc1`, the inhibition was 36.2% in assay [1]; 6.06% in [2]; 36.7% in assay [3]; 10.5% in assay [4]; 47.7% in assay [5]; -1.15% in [6]. The inhibition is -0.33% in assay [7]; 0.21% in [8]; 10% in assay [9]; -2.14% in assay [10]; 37.3% in assay [11]; 0.09% in [12]. Besides, the inhibition in assay [13] is 19.4%; in [14] it was -0.76%; in assay [15], 22.4%; in [16], -0.42%; in [17], 16.4%; in [18], 0.41%. Moreover, the inhibition was 6.09% in [19] and 18.7% in assay [20].

With `COc1cc(N2CCN(C(C)C)CC2)ccc1Nc1nc(Nc2ccc(F)cc2C(=O)NC[C@@H](O)CO)c2cc[nH]c2n1`, the inhibition was 1.99% in assay [1]; 3.32% in assay [2]; 5.92% in assay [3]; 3.35% in [4]; 4.57% in assay [5]; -1.48% in assay [6]. Besides, the inhibition in assay [7] is -0.56%; in [8], -4.74%; in assay [9], 82%; in assay [10], -1.18%; in assay [11] it was -2.23%; in assay [12], -2.39%. Moreover, the inhibition in assay [13] is 3.15%; in assay [14], -2.54%; in assay [15], -7.09%; in [16], 6.3%; in [17], 9.7%; in [18], 1.34%. The inhibition worked out at 1.33% in assay [19] and 4.24% in assay [20].

The term inhibition denotes the drop in the measured response relative to a control, in per cent.
